# Counter-ions that a name gives are not always drawn. About 620 (11%) of roughly 5,800 compounds showed activity. The list comes from a sample in which actives are over-represented; it also holds similar structures and randomly drawn compounds. Values without a mark were called inactive.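 How the source made its calls: active = score above a cut-off or among the top three wells of a plate; in these data no inactive exceeds 0.85.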
# System: primary human hepatic stellate cells (donor 1)
# Assay: scaled lipid accumulation score (0 = DMSO-like, 1 = nortriptyline-like); higher = stronger HSC inactivation (lipid re-accumulation), active = hit call of the paper
# Conditions: 48 h
# [1] = library stock concentration: 3.33 mM
# [2] = library stock concentration: 10 mM
# [3] = library stock concentration: 80 uM
# [4] = library stock concentration: 400 uM
# [5] = library stock concentration: 2 mM
# [6] = library stock concentration: 1 mM
structure (smiles),measurement,setting,value
COc1c2ccoc2nc2c(OC)c(OCC(O)C(C)(C)O)ccc12 (centres undefined) [Evoxine],scaled lipid accumulation score,,≤ 0
COc1ccc(CCN(C)CCCC(C#N)(c2ccc(OC)c(OC)c2)C(C)C)cc1OC (centres undefined) [Verapamyl hydrochloride],scaled lipid accumulation score,,0.545
COc1ccc(CCN(C)CCCC(C#N)(c2ccc(OC)c(OC)c2)C(C)C)cc1OC (centres undefined) [Verapamil HCl],scaled lipid accumulation score,[1],0.332
same,scaled lipid accumulation score,[2],0.536
COc1ccc(CCN(C)CCCC(C#N)(c2ccc(OC)c(OC)c2)C(C)C)cc1OC (centres undefined) [Verapamil hydrochloride],scaled lipid accumulation score,[2],0.587
COc1ccc(CCN(C)CCCC(C#N)(c2ccc(OC)c(OC)c2)C(C)C)cc1OC (centres undefined) [Verapamil],scaled lipid accumulation score,library stock concentration: 4.4 mM,0.416
O=C(O)Cc1c2ccccc2n2c1[nH]c(=O)c1ccccc12,scaled lipid accumulation score,[3],≤ -0.001
same,scaled lipid accumulation score,[4],≤ -0.001
same,scaled lipid accumulation score,[5],≤ -0.001
same,scaled lipid accumulation score,[2],≤ -0.001
CCCCC[C@H](O)/C=C/[C@H]1C(=O)C[C@H](O)[C@@H]1C/C=C\CCCC(=O)OC [Prostaglandin D2 methyl ester],scaled lipid accumulation score,[6],≤ 0
CNCc1cc(-c2ccccc2F)n(S(=O)(=O)c2cccnc2)c1,scaled lipid accumulation score,[1],0.046
same,scaled lipid accumulation score,[2],0.471
CC(C)=CCC/C(C)=C/CC/C(C)=C/CC[C@]1(C)CCc2c(C)c(O)c(C)c(C)c2O1 [.alpha.-Tocotrienol],scaled lipid accumulation score,[6],0.026
CCCc1c(OCC(O)COc2ccc3c(=O)cc(C(=O)O)oc3c2CCC)ccc(C(C)=O)c1O (centres undefined),scaled lipid accumulation score,[2],≤ -0.001
c1ccc2[nH]cnc2c1 [DRB (Benzimidazole)],scaled lipid accumulation score,library stock concentration: 15.7 mM,0.081
Clc1ccc(C2(c3ccc(-c4cn[nH]c4)cc3)CCNCC2)cc1 [listing 1 of 3 here],scaled lipid accumulation score,[1],1.22 (active)
Clc1ccc(C2(c3ccc(-c4cn[nH]c4)cc3)CCNCC2)cc1 [listing 2 of 3 here],scaled lipid accumulation score,[3],0.375
same,scaled lipid accumulation score,[4],0.622
same,scaled lipid accumulation score,[2],0.425
Clc1ccc(C2(c3ccc(-c4cn[nH]c4)cc3)CCNCC2)cc1 [listing 3 of 3 here],scaled lipid accumulation score,[5],0.95 (active)
same,scaled lipid accumulation score,[2],1.16 (active)
C[n+]1ccccc1C=NO [Pralidoxime mesylate],scaled lipid accumulation score,[2],0.016
O=C1C2CC3CC1CC(O)(C3)C2,scaled lipid accumulation score,[2],0.163
"N[C@H](C(=O)O)[C@H]1C[C@@H]1C(=O)O [(2S,1'S,2'S)-2-(carboxycyclopropyl)glycine]",scaled lipid accumulation score,[2],0.17
COC(=O)C1=C(C)NC(C)=C(C(=O)OCCSc2ccccc2)C1C (centres undefined),scaled lipid accumulation score,[2],0.111
same,scaled lipid accumulation score,library stock concentration: 13.8 mM,0.203
CCOC(=O)C1=C(C)NC(C)=C(C(=O)OC)C1c1cccc(Cl)c1Cl (centres undefined) [Felodipine] [listing 1 of 2 here],scaled lipid accumulation score,,0.05
same,scaled lipid accumulation score,[1],≤ 0
same,scaled lipid accumulation score,library stock concentration: 5.2 mM,0.028
same,scaled lipid accumulation score,[2],≤ 0
CCOC(=O)C1=C(C)NC(C)=C(C(=O)OC)C1c1cccc(Cl)c1Cl (centres undefined) [Felodipine] [listing 2 of 2 here],scaled lipid accumulation score,[2],0.931 (active)
CCOC(=O)C1=C(COCCN)NC(C)=C(C(=O)OC)C1c1ccccc1Cl (centres undefined) [Amlodipine],scaled lipid accumulation score,[1],0.492
same,scaled lipid accumulation score,library stock concentration: 4.9 mM,≤ -0.006
same,scaled lipid accumulation score,[2],0.33
CCCC(=O)OCOC(=O)C1=C(C)NC(C)=C(C(=O)OC)C1c1cccc(Cl)c1Cl (centres undefined) [Clevidipine Butyrate],scaled lipid accumulation score,[1],≤ 0
same,scaled lipid accumulation score,[2],≤ 0
CCO/C(O)=C1\C(COCCN)=NC(C)=C(C(=O)OC)C1c1ccccc1Cl (centres undefined),scaled lipid accumulation score,[2],1.38 (active)
CCO/C(O)=C1\C(C)=NC(c2ccccc2)=C(C(=O)OCc2ccc([N+](=O)[O-])cc2)C1C#Cc1ccccc1 (centres undefined),scaled lipid accumulation score,[2],≤ 0
CCOC(=O)C1=C(COCCN)NC(C)=C(C(=O)OC)C1c1ccccc1Cl.O=S(=O)(O)c1ccccc1 (centres undefined) [Amlodipine besylate],scaled lipid accumulation score,[2],1.02 (active)
CCOC(=O)C1=C(COCCN)NC(C)=C(C(=O)OC)C1c1ccccc1Cl (centres undefined) [Amlodipine besylate],scaled lipid accumulation score,library stock concentration: 3.5 mM,≤ 0
NC(=O)OCC(O)COc1ccc(Cl)cc1 (centres undefined) [Chlorphensin carbamate],scaled lipid accumulation score,,≤ 0
CCOc1c2c(c(OCC)c3ccccc13)C(=O)N(c1ccc(CC(=O)NS(=O)(=O)c3ccccc3)cc1)C2,scaled lipid accumulation score,[6],≤ 0
CCCCC/C=C\C/C=C\C/C=C\C/C=C\CCCCNC(=O)c1ccc(O)cc1,scaled lipid accumulation score,[6],≤ 0
"CCCCC(C)CC(O)/C=C/C1C(O)CC(O)C1CCCCCCC(=O)O (stereo not drawn) [17,20-dimethyl Prostaglandin F1.alpha.]",scaled lipid accumulation score,[6],≤ 0
Nc1cccc2c1CN(C1CCC(=O)NC1=O)C2=O (centres undefined) [Lenalidomide (CC-5013)],scaled lipid accumulation score,[1],0.003
same,scaled lipid accumulation score,[2],≤ 0
Nc1cccc2c1CN(C1CCC(=O)NC1=O)C2=O (centres undefined) [Lenalidomide],scaled lipid accumulation score,[3],0.004
same,scaled lipid accumulation score,[4],0.005
same,scaled lipid accumulation score,[5],≤ -0.001
same,scaled lipid accumulation score,[2],≤ -0.001
Nc1nc2[nH]cnc2c(=S)[nH]1 [Thioguanine],scaled lipid accumulation score,[2],≤ 0
same,scaled lipid accumulation score,library stock concentration: 12 mM,≤ 0
O=C(NCCCCCCNC(=O)ON=C1CCCCC1)ON=C1CCCCC1,scaled lipid accumulation score,[2],0.062
same,scaled lipid accumulation score,library stock concentration: 12.7 mM,0.056
CNC(=O)c1ccc(Nc2cc(Nc3ccccc3S(=O)(=O)C(C)C)c3cc[nH]c3n2)nc1,scaled lipid accumulation score,[3],0.027
same,scaled lipid accumulation score,[4],0.02
same,scaled lipid accumulation score,[5],0.04
same,scaled lipid accumulation score,[2],≤ 0
Cc1coc2c1C(=O)C(=O)c1c-2ccc2c(C)cccc12 [Tanshinone I],scaled lipid accumulation score,[1],≤ 0
same,scaled lipid accumulation score,[2],≤ 0
CCCCC/C=C\C/C=C\C/C=C\C/C=C\CCCC(=O)O [Arachidonic Acid],scaled lipid accumulation score,[6],≤ 0
"CCCCC/C=C\C/C=C\C/C=C\C/C=C\CCCC(=O)O [Arachidonic acid (20:4, n-6)]",scaled lipid accumulation score,[6],≤ -0.021
Cc1ccc(C(=O)Nc2cccc(C(F)(F)F)c2)cc1-c1ccc2nc(NCCN3CCOCC3)ncc2c1 [listing 1 of 2 here],scaled lipid accumulation score,[2],1.34 (active)
Cc1ccc(C(=O)Nc2cccc(C(F)(F)F)c2)cc1-c1ccc2nc(NCCN3CCOCC3)ncc2c1 [listing 2 of 2 here],scaled lipid accumulation score,[4],≤ -0.005
same,scaled lipid accumulation score,[5],0.748
COc1ccc(N(C(=O)Oc2cc(C(=O)Nc3cccc(C(F)(F)F)c3)ccc2C)c2ccnc(Nc3ccc(N4CCN(C)CC4)cc3)n2)c(OC)c1,scaled lipid accumulation score,[3],0.07
same,scaled lipid accumulation score,[4],0.248
same,scaled lipid accumulation score,[5],0.495
same,scaled lipid accumulation score,[2],0.396
CCCCCC(=O)/C=C/C=O [4-oxo-2-Nonenal],scaled lipid accumulation score,[6],≤ 0
COc1ccc(-c2cc(=O)c3c(O)cc(O)cc3o2)cc1 [Acacetin],scaled lipid accumulation score,,≤ 0
same,scaled lipid accumulation score,[2],≤ -0.027
Cc1cc(Nc2ncc(Cl)c(Nc3ccccc3S(=O)(=O)C(C)C)n2)c(OC(C)C)cc1C1CCNCC1,scaled lipid accumulation score,[1],0.582
same,scaled lipid accumulation score,[2],0.131
Cc1cc(Nc2ncc(Cl)c(Nc3ccccc3S(=O)(=O)C(C)C)n2)c(OC(C)C)cc1C1CCNCC1 [Ceritinib],scaled lipid accumulation score,[3],0.312
same,scaled lipid accumulation score,[4],0.357
same,scaled lipid accumulation score,[5],0.663
same,scaled lipid accumulation score,[2],≤ 0
O=C1Nc2ccc(Br)cc2/C1=C/c1cc2c([nH]1)CCCC2 [VEGF Receptor 2 Kinase Inhibitor II],scaled lipid accumulation score,[1],0.454
CN(C)S(=O)(=O)c1ccc2c(c1)/C(=C/c1cc3c([nH]1)CCCC3)C(=O)N2 [listing 1 of 3 here],scaled lipid accumulation score,[6],0.413 (active)
COc1cc(OC)c(C=C2C(=O)Nc3ccccc32)c(OC)c1,scaled lipid accumulation score,[1],≤ 0
same,scaled lipid accumulation score,[2],≤ 0
CN(C)S(=O)(=O)c1ccc2c(c1)/C(=C/c1cc3c([nH]1)CCCC3)C(=O)N2 [listing 2 of 3 here],scaled lipid accumulation score,[1],0.613
CN(C)S(=O)(=O)c1ccc2c(c1)/C(=C/c1cc3c([nH]1)CCCC3)C(=O)N2 [listing 3 of 3 here],scaled lipid accumulation score,[2],0.958 (active)
O=C1Nc2ccccc2/C1=C\c1c(Cl)[nH]c2ccccc12,scaled lipid accumulation score,[3],≤ -0.001
same,scaled lipid accumulation score,[4],≤ -0.001
same,scaled lipid accumulation score,[5],≤ -0.001
same,scaled lipid accumulation score,[2],0.116
"CCCCC[C@H](O)CC[C@@H]1[C@@H](CCCCCCC(=O)O)[C@@H](O)C[C@H]1O [13,14-dihydro Prostaglandin F1.alpha.]",scaled lipid accumulation score,[6],≤ 0
NCc1c[nH]c(=S)n1C1CCc2c(F)cc(F)cc2C1 [(R)-Nepicastat HCl],scaled lipid accumulation score,[1],≤ 0
same,scaled lipid accumulation score,[2],0.361
CC(=NNC(=S)N1CCC1)c1ccccn1,scaled lipid accumulation score,[1],0.164
same,scaled lipid accumulation score,[2],0.375
CCCCC1(C2CCCC2)Cc2cc(OCC(=O)O)c(Cl)c(Cl)c2C1=O (stereo in doubt) [R(+)-Butylindazone],scaled lipid accumulation score,[2],0.139
CN(CC(=O)N(Cc1ccc(C2CCCCC2)cc1)c1ccc(C(=O)O)cc1)S(=O)(=O)c1c(F)c(F)c(F)c(F)c1F,scaled lipid accumulation score,[1],≤ -0.009
same,scaled lipid accumulation score,[2],0.483
CCCCC[C@H](O)/C=C/[C@@H]1[C@@H](C/C=C\CCCC(=O)N(C)C)[C@@H](O)C[C@H]1O [Prostaglandin F2.alpha. dimethyl amide],scaled lipid accumulation score,[6],≤ 0
CC(C)NCC(O)c1ccc2ccccc2c1 (centres undefined) [Pronethalol hydrochloride],scaled lipid accumulation score,,0.369
same,scaled lipid accumulation score,[2],0.221
CC(COc1ccccc1)N(CCCl)Cc1ccccc1 (centres undefined) [Dibenzyline],scaled lipid accumulation score,[2],0.174
CC(C)NCC(O)c1ccc2ccccc2c1 (centres undefined) [Pronetalol hydrochloride],scaled lipid accumulation score,[2],0.107
CC(COc1ccccc1)N(CCCl)Cc1ccccc1 (centres undefined) [Phenoxybenzamine HCl],scaled lipid accumulation score,[1],≤ 0
same,scaled lipid accumulation score,library stock concentration: 6.6 mM,0.025
same,scaled lipid accumulation score,[2],≤ 0
CC(C)NCC(O)c1ccc2ccccc2c1 (centres undefined) [Pronethalol HCl],scaled lipid accumulation score,library stock concentration: 8.7 mM,0.224
CC(COc1ccccc1)N(CCCl)Cc1ccccc1 (centres undefined) [Phenoxybenzamine],scaled lipid accumulation score,library stock concentration: 16.5 mM,≤ -0.012
CC(C)N(CCC(=O)c1ccc2ccccc2c1)Cc1ccccc1,scaled lipid accumulation score,[1],0.613
same,scaled lipid accumulation score,[2],0.619
CC(COc1ccccc1)N(CCCl)Cc1ccccc1 (centres undefined) [Phenoxybenzamine hydrochloride],scaled lipid accumulation score,,0.065
same,scaled lipid accumulation score,library stock concentration: 5.9 mM,≤ 0
CC(C)N(CCC(=O)c1ccc2ccccc2c1)Cc1ccccc1.Cl [listing 1 of 2 here],scaled lipid accumulation score,[2],1.1 (active)
CC(C)N(CCC(=O)c1ccc2ccccc2c1)Cc1ccccc1.Cl [listing 2 of 2 here],scaled lipid accumulation score,[2],0.966 (active)
C=CC(=O)c1ccc2ccccc2c1,scaled lipid accumulation score,[2],0.015
